From PubChem BioAssay come the findings set out here.

In general, inhibition refers to the drop in the measured response relative to a control, in per cent.

Assay [1] in a line: viability rescue of complex I mutant cybrids, primary screen, cell-based, galactose medium, ATP luminescence (AID 1645843).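 Note: positive z means more ATP and so rescue of galactose-driven cybrid death.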 Particulars: complex I mutant cybrid cells, 72 h, stronger effect = higher value.
Assay [2] can be described thus: circadian clock period modulators, cell-based, LOPAC library, luminescence reporter (AID 2774; call rule not given here;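 note: values are relative to mean of DMSO wells on each plate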). Particulars: circadian reporter cells, at 7 µM, actives lie on both sides.
Assay [3] in a line: phospholipid biosynthesis inhibitors in animal cells, primary screen, cell-based, LOPAC library, screen 4 (AID 1347384; call rule not given here). Conditions: phospholipid biosynthesis inhibition screen, at 10 µM.
In assay [4] the test system is Hepatitis C virus NS3 helicase. The assay can be described thus: HCV NS3 helicase inhibitors, primary screen, biochemical, fluorescence polarization, LOPAC1280 library (AID 687035; in the data active = inhibition above about 37%). Conditions: Purified HCV NS3 helicase, Cy5-dT15 ssDNA binding fluorescence polarization; stronger effect = higher value; concentration not given here. (Fluorescence polarisation rises when a labelled molecule tumbles more slowly, as on binding a larger partner.)

Assay [5] in a line: Cy5 fluorescence quenching or enhancement artefacts, artefact control for HCV NS3 helicase inhibitor project, biochemical, LOPAC1280 (AID 687037; call rule not given here). Conditions: Cy5-DNA-NS3h complex fluorescence interference counterscreen. For orientation: The purpose of a counterscreen is to sort out artefacts and off-target activity.
Assay [6] is described as follows: polyglutamine-triggered caspase-3 activation inhibitors, cell-based (AID 1583). Particulars: polyglutamine-induced caspase-3 activation, cell assay; stronger effect = higher value;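 tested at 10 µM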.
Assay [7] can be described thus: suppressors of polyQ aggregation in yeast, 75Q-TubU reporter (AID 1593). Conditions: Yeast 75Q polyglutamine aggregation reporter.
Assay [8] can be described thus: modifiers of HSF1 nuclear foci, imaging, Selleck Cancer Library (AID 1347162; in the data active = plate-normalised HSF1 focus index below about 0.46). Conditions: human cells, at 10 µM; SSMD: measured here: HSF1 foci SSMD mean; cell count: measured here: cell number; plate-normalised HSF1 focus index: stronger effect = lower value.
A short description of assay [9]: differential killing of epithelial or mesenchymal cells, primary screen, imaging, PC-3E GFP, TEM4-18 mCherry, co-culture (AID 1345086;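 active = compounds killing one labelled cell type while sparing the other, by normalised counts and ratio limits, not self-fluorescent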;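 note: cells exposed to compound for 72 h before imaging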;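 for red/green cell ratio (normalised): normalised mesenchymal count divided by normalised epithelial count so high means epithelial killing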). Particulars: imaging cell counts, at 1 µM.
Assay [10] can be described thus: LFS_MB_1R medulloblastoma cell growth inhibition, synergistic combos for chromothripsis tumors, cisplatin or BGB combos (AID 1671452; in the data active = inhibition above about 80%;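 note: cells exposed for 96 hours before readout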). Conditions: LFS_MB_1R medulloblastoma cells, stronger effect = higher value.
A short description of assay [11]: CRL2098 osteosarcoma cell growth inhibition, synergistic combos for chromothripsis tumors, BGB or cisplatin IC20 combos (AID 1671454; in the data active = inhibition above about 80%;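 note: cells exposed for 96 h before readout; 0% = vehicle DMSO and 100% = killing by high DMSO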). Conditions: CRL2098 osteosarcoma cells, drug combinations, stronger effect = higher value.
Assay [12] is described as follows: HD-MB03 medulloblastoma cell growth inhibition, synergistic combos for chromothripsis tumors, BGB or cisplatin IC20 combos (AID 1671455; in the data active = inhibition above about 83%;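 note: 0% = vehicle DMSO and 100% = high DMSO as cytotoxic control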). Conditions: HD-MB03 medulloblastoma cells, stronger effect = higher value.
Assay [13] in a line: UWB1.289 ovarian carcinoma cell growth inhibition, synergistic combos for chromothripsis tumors, BGB or cisplatin combos (AID 1671456; in the data active = inhibition above about 80%;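 note: cells exposed to compound for four days; 0% = vehicle DMSO and 100% = killing by high DMSO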). Conditions: UWB1.289 ovarian carcinoma cells, stronger effect = higher value.
Assay [14] is described as follows: LFS_MB_2R medulloblastoma cell growth inhibition, synergistic combos for chromothripsis tumors, cisplatin combos (AID 1671457; in the data active = inhibition above about 80%;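 note: cells exposed to compound for four days before readout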). Particulars: LFS_MB_2R medulloblastoma cells, stronger effect = higher value.
A short description of assay [15]: MDA-MB-436 breast carcinoma cell growth inhibition, synergistic combos for chromothripsis tumors, BGB or cisplatin combos (AID 1671458; call rule not given here;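 note: cells exposed for 96 hours; 0% = vehicle DMSO and 100% = killing by high DMSO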). Conditions: MDA-MB-436 breast carcinoma growth inhibition, drug combinations, stronger effect = higher value.
Assay [16] in a line: UWB1.289_BRCA1 ovarian cancer growth, cell-based, BGB or cisplatin combinations (AID 1671459; in the data active = inhibition above about 80%). Particulars: UWB1.289 BRCA1 ovarian carcinoma, drug combinations, stronger effect = higher value.
Assay [17] is described as follows: human astrocyte viability loss, single and combined drugs, cytotoxicity control for chromothriptic childhood tumor combination screen, cell-based, BGB or cisplatin IC20 combos (AID 1671460; in the data active = inhibition above about 80%;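 note: cells exposed to compounds for 96 hours before viability readout; 0% = vehicle and 100% = killing control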). Particulars: Human astrocytes, drug combinations, stronger effect = higher value.
Assay [18] in a line: growth inhibition of BT084 medulloblastoma cells, cell-based, ICGC_MB145, cisplatin and BGB IC40 combos (AID 1671461; in the data active = inhibition above about 80%;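 note: cells exposed to drugs for 96 hours; 0% = vehicle DMSO and 100% = high DMSO full killing control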). Conditions: drug combinations, stronger effect = higher value.
Assay [19] in a line: growth inhibition of RCMB18 medulloblastoma cells, cell-based, cisplatin and BGB IC40 combos (AID 1671462; in the data active = inhibition above about 80%;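 note: cells exposed to compound for four days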). Conditions: stronger effect = higher value.
Assay [20] in a line: growth inhibition of CRL1545 osteosarcoma cells, cell-based, cisplatin and BGB IC20 combos (AID 1671464; in the data active = inhibition above about 80%;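 note: cells exposed to compound for 96 hours before readout; 0% = vehicle DMSO and 100% = high DMSO killing control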). Conditions: stronger effect = higher value.
Setting [21] is: measured here: combination with cisplatin, at 0.5 µM.
Setting [22] is: measured here: combination with cisplatin, at 5 µM.

“And” between values parts separate entries of the source, which are not always exact repeats. Equal entries are not always repeated. The source made the active and inactive calls.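 Rule for the calls, unless noted: active = z-score of at least 1.8 in each of two replicates, scored against plate mean and spread of sample wells; inactive = the rest.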

Turning to `CC[C@H](c1ccc(O)cc1)[C@@H](CC)c1ccc(O)cc1`, the z-score in [1] is -0.325 (inactive).
On the same count and under the same terms, for `C=CCN1C[C@H](C(=O)N(CCCN(C)C)C(=O)NCC)C[C@@H]2c3cccc4[nH]cc(c34)C[C@H]21` the value was -0.085 (inactive); for `CCOC(=O)/C=C(C)/C=C/C=C(C)/C=C/c1c(C)cc(OC)c(C)c1C`, -1.38 (inactive).
As for `CC(C)NC[C@@H](O)COc1ccc(CC(N)=O)cc1`, in assay [2], the period change is 0.075 h (inactive).
As to `COc1ccccc1Oc1c(NS(=O)(=O)c2ccc(C(C)(C)C)cc2)nc(-c2ncccn2)nc1OCCO`, the z-score in assay [1] is 0.365 (inactive).
Same read-out and setting: for `CN1CCN(C2=Nc3ccccc3Sc3ccc(Cl)cc32)CC1` the value was -0.54 (inactive).
Still for that read-out and setting: for `O=C(O)Cc1sc(-c2ccccc2)nc1-c1ccc(Cl)cc1` the value was 1.28 (inactive); for `CCCCN1C[C@H](O)[C@@H](O)[C@H](O)[C@H]1CO`, 0.145 (inactive).
In the case of `CC1(C)CC1C(=O)NC(=CCCCCSCC(N)C(=O)O)C(=O)O` (stereo not drawn), the z-score in [1] was 0.555 (inactive).
As to `CCC1C(=O)OCC1Cc1cncn1C` (stereo not drawn), the compound was called inactive in [3].
The same measure, in the same setting: for `O=P(O)(O)C(Cl)(Cl)P(=O)(O)O` the value was “inactive”.
Take `O=C1NCN(c2ccccc2)C12CCN(CCCC(c1ccc(F)cc1)c1ccc(F)cc1)CC2`: the period change in assay [2] was -0.085 h (inactive). The inhibition in assay [4] was 0% (inactive). The fluorescence ratio (interference) in assay [5] was 1 (inactive). Also, in assay [3], the call was inactive. The z-score in [1] was -0.995 (inactive) and -1.48 (inactive).
For `Nc1c[n+](N2CCOCC2)no1`, the compound was classed as inactive in assay [3].
For the compound `Clc1cc(Cl)c(OCC#CI)cc1Cl`, in assay [6], the inhibition is 55.6%. In addition, the score in [7] was -0.06.
In the same order, the values of `CCOc1ccccc1OCC1CNCCO1` (stereo not drawn) are -5.29% and 1.39.
As to `CN1CC[C@H](c2c(O)cc(O)c3c(=O)cc(-c4ccccc4Cl)oc23)[C@H](O)C1`, in assay [8], the SSMD was determined as 1.33, the cell count was 6730 and the plate-normalised HSF1 focus index is 1.07 (inactive).
On to `CCCn1cnc2c1c(=O)n(CCCCC(C)=O)c(=O)n2C`, for which the period change in assay [2] was 0.185 h (inactive). Also, in assay [4], the inhibition was 1% (inactive). For the same compound, the fluorescence ratio (interference) in [5] was 1 (inactive). The red/green cell ratio (normalised) in assay [9] (actives lie on both sides, counts scaled to control wells, 1 = unselective) is 0.84 (inactive). The normalised cell number was 1.14 in [9] (measured here: epithelial PC-3E GFP cell survival) and 0.96 in [9] (measured here: mesenchymal TEM4-18 mCherry cell survival). The z-score in assay [1] is 0.675 (inactive).
Consider `CN1C[C@@H]2C[C@H]1CN2c1cc2c(cc1F)c(=O)c(C(=O)O)cn2C1CC1`, for which the inhibition in assay [10] (at 0.5 µM) is -32.5% (inactive); in assay [10] (measured here: combination with BGB IC40, at 0.05 µM) it was -27.6%; in [10] (setting [21]), -60%; in [10] (setting [22]), -44.9%; in assay [11] (at 0.5 µM), -70.8% (inactive); in assay [11] (measured here: combination with BGB at IC20, at 0.5 µM) it was -121%. Also, the inhibition in assay [11] (measured here: combination with cisplatin at IC20, at 0.5 µM) is -50%; in [12] (at 0.5 µM), -14.8% (inactive); in assay [12] (measured here: combo with BGB at IC20, at 0.5 µM), -11.6%; in assay [12] (measured here: combo with cisplatin at IC20, at 0.5 µM), -20.6%; in [13] (at 0.5 µM) it was -14.3% (inactive); in assay [13] (measured here: inhibition with BGB combination, at 0.05 µM) it was -14.8%. Besides, the inhibition in [13] (measured here: inhibition with cisplatin combination, at 0.05 µM) was -20.1%; in assay [14] (at 0.5 µM), -7.92% (inactive); in [14] (setting [21]) it was -3.36%; in assay [14] (setting [22]), -96.9%; in [15] (at 0.5 µM), -9.69% (inactive); in assay [15] (measured here: BGB combination, at 0.5 µM) it was 1.19%. Besides, the inhibition is -5.03% in assay [15] (measured here: BGB combination, at 5 µM); -28.1% in assay [15] (measured here: cisplatin combination, at 0.5 µM); -7.33% in assay [15] (measured here: cisplatin combination, at 5 µM); -23.3% in assay [16] (BGB combination, concentration series, at 5 µM); -16% (inactive) in assay [16] (at 0.5 µM); 2.38% in assay [16] (cisplatin combination, concentration series, at 5 µM). Also, the inhibition was -25.7% (inactive) in [17] (at 0.5 µM); -14.8% in assay [17] (measured here: combo with BGB IC20, at 0.5 µM); -51.5% in assay [17] (measured here: combo with cisplatin IC20, at 0.5 µM); -14.9% (inactive) in assay [18] (at 0.5 µM); -11.4% in [18] (cisplatin combination, at 0.5 µM); -13.9% in assay [18] (cisplatin combination, at 5 µM). The inhibition was 0.828% in assay [18] (measured here: BGB IC40 combination 0.05 uM, at 0.05 µM); -12.4% in assay [18] (single agent, at 5 µM); -27.5% (inactive) in assay [19] (at 0.5 µM); -18.3% in assay [19] (cisplatin combo, at 5 µM); -12.7% in [19] (measured here: BGB IC40 combination, at 0.05 µM); -81.8% in [19] (setting [21]). For the same compound, the inhibition in [19] (single agent, at 5 µM) is -17.7%; in [20] (at 0.5 µM) it was -62.9% (inactive); in [20] (measured here: with BGB IC20 combination, at 0.5 µM), -46.3%; in [20] (measured here: with cisplatin IC20 combination, at 0.5 µM), -75.1%; in [20] (single agent, at 0.05 µM), -30.1%; in [20] (single agent, at 5 µM), -48.9%.
